As a reminder, the AC50 is the concentration at which the activity in the assay is half-maximal.

This passage reports outcome and AC50 results from PubChem BioAssay (EPA / NIEHS).

SMILES strings stand for the structures. Active and inactive are the calls of the source. How the source made its calls: active means hit-call score of the fitted dose curve at least 0.9, where 1 is the maximum; inactive means score below 0.9.

Holding throughout (settings): mRNA level, 48 h; actives raise or lower the signal
Read-out in test [1]: Nuclear factor NF-kappa-B p105 subunit (Homo sapiens) (UniProt P19838)
The test can be described thus: LTEA_HepaRG_NFKB1: Life Technologies and Expression Analysis (LTEA) Assay for Nuclear Factor Kappa B Subunit 1 (NFKB1) using HepaRG (AID 2283521). The essentials: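 Differentiated human HepaRG cells in serum-free induction medium with 0.5% DMSO were exposed for 48 h to eight half-log concentrations, top 100 uM, in duplicate. NFKB1 mRNA measured by Fluidigm TaqMan qRT-PCR, normalised to ACTB, GAPDH and POLR2A; bidirectional fit versus DMSO.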

Read-out in test [2]: Protein phosphatase 2A (PPP2R4), PTPA (gene 5524)
Briefly: LTEA_HepaRG_PPP2R4: Life Technologies and Expression Analysis (LTEA) Assay for Protein phosphatase 2A (PPP2R4) using HepaRG (AID 2283522). The essentials: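 Using HepaRG cultures maintained in 0.5% DMSO, chemicals are tested 48 h at up to 100 uM in duplicate. Induction or suppression of PPP2R4 mRNA, measured by qRT-PCR, is fitted bidirectionally against the vehicle baseline.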

Read-out in test [3]: Phosphatase and tensin (PTEN), PTEN (gene 5728)
The test can be described thus: LTEA_HepaRG_PTEN: Life Technologies and Expression Analysis (LTEA) Assay for Phosphatase and tensin (PTEN) using HepaRG (AID 2283523). The method in brief: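 Read-out: TaqMan qRT-PCR of PTEN transcript, normalized to three housekeeping genes, fitted in both directions against 0.5% DMSO. Differentiated human HepaRG cultures received chemicals for 48 h, eight-point half-log series topping at 100 uM.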

Read-out in test [4]: solute carrier (SLC22A1), SLC22A1 (gene 6580)
The test can be described thus: LTEA_HepaRG_SLC22A1: Life Technologies and Expression Analysis (LTEA) Assay for solute carrier (SLC22A1) using HepaRG (AID 2283524). The essentials: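 Transcript level of SLC22A1 quantified by qRT-PCR (normalized to three housekeeping genes) after 48 h chemical exposure of HepaRG cells, eight concentrations up to 100 µM, half-log steps, 0.5% DMSO vehicle. Gain or loss relative to DMSO fitted bidirectionally.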

Read-out in test [5]: Pyruvate Dehydrogenase Kinase 4 (PDK4), PDK4 (gene 5166)
Briefly: LTEA_HepaRG_PDK4: Life Technologies and Expression Analysis (LTEA) Assay for Pyruvate Dehydrogenase Kinase 4 (PDK4) using HepaRG (AID 2283525). The essentials:
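Readout is qRT-PCR of PDK4 transcript, normalized to three housekeeping genes, with bidirectional fitting against 0.5% DMSO vehicle. Differentiated HepaRG cells were treated 48 h in serum-free induction medium, duplicate wells, eight-point half-log series topping at 100 uM.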

Read-out in test [6]: NAD(P)H dehydrogenase [quinone] 1 (NQO1), NQO1 (gene 1728)
Briefly: LTEA_HepaRG_NQO1: Life Technologies and Expression Analysis (LTEA) Assay for NAD(P)H dehydrogenase [quinone] 1 (NQO1) using HepaRG (AID 2283526). The method in brief: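 In this assay, gene expression is read by qRT-PCR after 48 h exposure of HepaRG cells to eight concentrations (max 100 uM, half-log) in 0.5% DMSO. Each chemical runs in duplicate, and activity is scored relative to vehicle.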

Read-out in test [7]: Nuclear factor erythroid 2-related factor 2 (Homo sapiens) (UniProt Q16236)
The test can be described thus: LTEA_HepaRG_NFE2L2: Life Technologies and Expression Analysis (LTEA) Assay for Nuclear factor erythroid 2-related factor 2 (NFE2L2) Transcription Factor using HepaRG (AID 2283527).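 Further: TaqMan qRT-PCR transcript level normalised to ACTB GAPDH and POLR2A housekeeping genes.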 The method in brief:
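NFE2L2 transcript level was read by qRT-PCR (housekeeping ACTB/GAPDH/POLR2A normalisation) after 48 h chemical treatment of HepaRG in serum-free induction medium. Duplicate 8-point half-log curves, top 100 uM, 0.5% DMSO vehicle; up- or down-regulation fitted against vehicle.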

Read-out in test [8]: succinate dehydrogenase complex iron sulfur subunit B (SDHB), SDHB (gene 6390)
The test can be described thus: LTEA_HepaRG_SDHB: Life Technologies and Expression Analysis (LTEA) Assay for succinate dehydrogenase complex iron sulfur subunit B (SDHB) using HepaRG (AID 2283528). The essentials:
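HepaRG cells (~100,000/well, plated 48 h) exposed in duplicate for 48 h in serum-free induction medium to 8-point half-log series from 100 uM in 0.5% DMSO; mRNA by qRT-PCR normalised to ACTB, GAPDH, POLR2A; bidirectional fit versus DMSO.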

Read-out in test [9]: Signal transducer and activator of transcription 3 (Homo sapiens) (UniProt P40763)
Briefly: LTEA_HepaRG_STAT3: Life Technologies and Expression Analysis (LTEA) Assay for Signal transducer and activator of transcription (STAT3) using HepaRG (AID 2283529). The method in brief:
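STAT3 transcript quantified by qRT-PCR against three housekeeping genes (ACTB, GAPDH, POLR2A), fitted both directions relative to DMSO. HepaRG cultures exposed 48 h to eight half-log concentrations, top 100 uM, 0.5% DMSO, serum-free induction medium.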

Read-out in test [10]: solute carrier (SLCO1B1), SLCO1B1 (gene 10599)
The test can be described thus: LTEA_HepaRG_SLCO1B1: Life Technologies and Expression Analysis (LTEA) Assay for solute carrier (SLCO1B1) using HepaRG (AID 2283530). The essentials: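 SLCO1B1 transcript levels were quantified by TaqMan qRT-PCR using three housekeeping genes for normalization. This followed 48 h chemical exposure (100 uM top, half-log, 8 points, 0.5% DMSO) of HepaRG liver cells, with gain or loss fitted relative to DMSO.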

Read-out in test [11]: sulfotransferase 2A1 (SULT2A1), SULT2A1 (gene 6822)
The test can be described thus: LTEA_HepaRG_SULT2A1: Life Technologies and Expression Analysis (LTEA) Assay for sulfotransferase 2A1 (SULT2A1) using HepaRG (AID 2283531). The essentials:
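Expression change of SULT2A1, by qRT-PCR with three housekeeping-gene normalization, was scored bidirectionally versus DMSO. Cells: differentiated HepaRG, dosed in duplicate for 48 h across 8 points, highest 100 µM, half-log dilution, 0.5% DMSO.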

Read-out in test [12]: Transforming Growth Factor (TGFB1), TGFB1 (gene 7040)
Briefly: LTEA_HepaRG_TGFB1: Life Technologies and Expression Analysis (LTEA) Assay for Transforming Growth Factor (TGFB1) Transporter using HepaRG (AID 2283533). The method in brief:
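TGFB1 transcript measured by qRT-PCR with normalisation to three housekeeping genes (ACTB, GAPDH, POLR2A); human HepaRG line treated in duplicate for 48 hr with an 8-point series topping at 100 uM, 0.5% DMSO vehicle, bidirectionally fitted.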

Read-out in test [13]: TIMP1, TIMP1 (gene 7076)
The test can be described thus: LTEA_HepaRG_TIMP1: Life Technologies and Expression Analysis (LTEA) Assay for TIMP1 using HepaRG (AID 2283534). The method in brief:
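Bidirectional change in TIMP1 transcript versus 0.5% DMSO, measured by TaqMan qRT-PCR with three housekeeping genes for normalization. HepaRG human liver cells dosed 48 h in duplicate, top concentration 100 uM with half-log dilutions.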

Read-out in test [14]: Tumor necrosis factor receptor 1 (TNFRSF1A), TNFRSF1A (gene 7132)
Briefly: LTEA_HepaRG_TNFRSF1A: Life Technologies and Expression Analysis (LTEA) Assay for Tumor necrosis factor receptor 1 (TNFRSF1A) using HepaRG (AID 2283535). The method in brief: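 mRNA measured by qRT-PCR (TaqMan, Fluidigm arrays) against ACTB/GAPDH/POLR2A housekeepers after 48 h chemical exposure of HepaRG cells. Top concentration 100 uM, half-log 8-point series, duplicates; vehicle 0.5% DMSO, both fit directions.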

Read-out in test [15]: Thyroid Hormone Responsive (THRSP), THRSP (gene 7069)
Briefly: LTEA_HepaRG_THRSP: Life Technologies and Expression Analysis (LTEA) Assay for Thyroid Hormone Responsive (THRSP) using HepaRG (AID 2283536). The essentials:
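THRSP transcript quantified by Fluidigm qRT-PCR against three housekeeping genes after 48 h chemical exposure of HepaRG cells in serum-free induction medium; eight-point half-log series, top 100 uM, 0.5% DMSO vehicle, duplicate wells.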

Read-out in test [16]: UDP glucuronosyltransferase (UGT1A1), UGT1A1 (gene 54658)
Briefly: LTEA_HepaRG_UGT1A1: Life Technologies and Expression Analysis (LTEA) Assay for UDP glucuronosyltransferase (UGT1A1) using HepaRG (AID 2283538). The method in brief:
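mRNA induction or loss of UGT1A1, by TaqMan qRT-PCR, in duplicate HepaRG wells after 48 h exposure to half-log dilutions topping at 100 uM; DMSO (0.5%) served as baseline.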

Read-out in test [17]: UDP glucuronosyltransferase (UGT1A6), UGT1A6 (gene 54578)
Briefly: LTEA_HepaRG_UGT1A6: Life Technologies and Expression Analysis (LTEA) Assay for UDP glucuronosyltransferase (UGT1A6) using HepaRG (AID 2283539). The essentials: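 Expression was quantified by TaqMan qRT-PCR on Fluidigm arrays with ACTB/GAPDH/POLR2A normalization and bidirectional fitting against 0.5% DMSO. HepaRG cells (~100,000/well) were treated in duplicate for 48 h at eight half-log concentrations up to 100 uM in serum-free induction medium.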

Read-out in test [18]: X-box binding protein 1 (XBP1), XBP1 (gene 7494)
Briefly: LTEA_HepaRG_XBP1: Life Technologies and Expression Analysis (LTEA) Assay for X-box binding protein 1 (XBP1) using HepaRG (AID 2283540). The method in brief: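 XBP1 transcript by qRT-PCR (housekeeping-normalized: ACTB, GAPDH, POLR2A) after 48 h chemical treatment of HepaRG cells, 8-point half-log series topping at 100 uM, vehicle 0.5% DMSO. Gain and loss of signal fitted relative to DMSO.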

Read-out in test [19]: Transforming Growth Factor (TGFA), TGFA (gene 7039)
The test can be described thus: LTEA_HepaRG_TGFA: Life Technologies and Expression Analysis (LTEA) Assay for Transforming Growth Factor (TGFA) using HepaRG (AID 2283532). The essentials: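 TGFA transcript quantified by qRT-PCR (Fluidigm arrays) against three housekeeping genes, after 48 hours chemical treatment of HepaRG cells. Top concentration 100 uM with half-log dilutions, 8 points, duplicates, 0.5% DMSO.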

Chain of Nuclear factor NF-kappa-B p105 subunit (Homo sapiens) (P19838 whole entry, looked up): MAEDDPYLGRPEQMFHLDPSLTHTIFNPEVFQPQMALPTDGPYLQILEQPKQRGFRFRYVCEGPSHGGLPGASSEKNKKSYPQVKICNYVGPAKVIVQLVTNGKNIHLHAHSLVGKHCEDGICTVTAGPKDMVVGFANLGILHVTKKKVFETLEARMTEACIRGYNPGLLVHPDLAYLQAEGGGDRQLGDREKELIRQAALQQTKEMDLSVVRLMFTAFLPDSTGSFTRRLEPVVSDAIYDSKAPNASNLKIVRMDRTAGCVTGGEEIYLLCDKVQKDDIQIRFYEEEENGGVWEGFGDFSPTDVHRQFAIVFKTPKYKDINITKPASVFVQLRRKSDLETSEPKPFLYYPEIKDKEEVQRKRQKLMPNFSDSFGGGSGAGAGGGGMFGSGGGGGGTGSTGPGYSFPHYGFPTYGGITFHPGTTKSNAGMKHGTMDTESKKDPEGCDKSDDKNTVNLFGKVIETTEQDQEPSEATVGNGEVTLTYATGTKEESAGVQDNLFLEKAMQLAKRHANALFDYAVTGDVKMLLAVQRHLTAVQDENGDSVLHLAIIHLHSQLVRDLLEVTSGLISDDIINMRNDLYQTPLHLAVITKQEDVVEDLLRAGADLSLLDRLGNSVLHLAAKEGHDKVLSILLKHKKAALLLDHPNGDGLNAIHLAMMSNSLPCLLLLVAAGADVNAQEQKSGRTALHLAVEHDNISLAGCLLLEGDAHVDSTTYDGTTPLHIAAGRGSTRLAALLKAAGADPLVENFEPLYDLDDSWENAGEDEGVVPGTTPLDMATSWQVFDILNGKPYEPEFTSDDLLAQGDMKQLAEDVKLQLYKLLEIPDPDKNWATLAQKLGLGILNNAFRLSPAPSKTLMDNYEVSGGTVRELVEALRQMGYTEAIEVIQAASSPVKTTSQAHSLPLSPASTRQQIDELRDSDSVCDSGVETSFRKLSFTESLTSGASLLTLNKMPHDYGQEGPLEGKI
Chain of Nuclear factor erythroid 2-related factor 2 (Homo sapiens) (Q16236 whole entry, looked up): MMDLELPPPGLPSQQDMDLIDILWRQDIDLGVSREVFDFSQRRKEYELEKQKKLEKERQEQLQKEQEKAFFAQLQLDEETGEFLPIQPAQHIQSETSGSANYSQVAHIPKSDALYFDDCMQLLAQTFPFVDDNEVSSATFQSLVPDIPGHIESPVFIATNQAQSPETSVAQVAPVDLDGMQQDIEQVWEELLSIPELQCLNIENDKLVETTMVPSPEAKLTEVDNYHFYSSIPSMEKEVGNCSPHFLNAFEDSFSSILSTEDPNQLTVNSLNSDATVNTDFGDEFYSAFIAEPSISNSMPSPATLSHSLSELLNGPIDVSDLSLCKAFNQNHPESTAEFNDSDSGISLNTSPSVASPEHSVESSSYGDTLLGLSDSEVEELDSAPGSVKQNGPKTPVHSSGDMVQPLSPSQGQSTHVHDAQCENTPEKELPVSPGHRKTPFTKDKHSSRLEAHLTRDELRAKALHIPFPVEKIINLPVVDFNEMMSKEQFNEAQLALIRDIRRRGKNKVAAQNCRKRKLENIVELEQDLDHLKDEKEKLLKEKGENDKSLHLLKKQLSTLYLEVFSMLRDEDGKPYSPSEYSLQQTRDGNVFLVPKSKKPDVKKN
Chain of Signal transducer and activator of transcription 3 (Homo sapiens) (P40763 whole entry, looked up): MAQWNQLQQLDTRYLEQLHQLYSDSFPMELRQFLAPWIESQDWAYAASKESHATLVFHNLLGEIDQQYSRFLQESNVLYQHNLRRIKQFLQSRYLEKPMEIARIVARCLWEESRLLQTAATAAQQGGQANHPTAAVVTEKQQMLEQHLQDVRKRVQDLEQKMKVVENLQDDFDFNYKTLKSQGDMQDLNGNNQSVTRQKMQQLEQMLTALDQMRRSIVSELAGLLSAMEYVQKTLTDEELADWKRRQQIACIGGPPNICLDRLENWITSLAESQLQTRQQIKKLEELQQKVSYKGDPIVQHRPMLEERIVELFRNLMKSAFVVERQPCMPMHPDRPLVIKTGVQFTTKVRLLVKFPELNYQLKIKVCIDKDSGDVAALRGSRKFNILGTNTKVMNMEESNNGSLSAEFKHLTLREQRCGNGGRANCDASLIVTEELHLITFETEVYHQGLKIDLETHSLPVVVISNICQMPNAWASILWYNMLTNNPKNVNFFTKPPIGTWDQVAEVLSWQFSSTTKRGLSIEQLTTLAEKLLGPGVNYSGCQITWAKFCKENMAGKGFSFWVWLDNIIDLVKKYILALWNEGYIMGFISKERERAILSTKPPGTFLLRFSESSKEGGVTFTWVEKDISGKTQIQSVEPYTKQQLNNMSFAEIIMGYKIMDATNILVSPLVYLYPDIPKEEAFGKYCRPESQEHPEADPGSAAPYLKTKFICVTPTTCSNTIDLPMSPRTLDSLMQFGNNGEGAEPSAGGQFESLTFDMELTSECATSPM

Turning to `NC(=O)N1c2ccccc2C=Cc2ccccc21`, the call in test [1], in [2], in [3], in test [4], in test [5] and in [6] was inactive. Besides, the result in test [7], in [8], in [9], in [10], in test [11] and in test [12] was inactive. The result in test [13], in test [14], in test [15], in test [17] and in test [18] was inactive. Also, in test [16], the AC50 is 21.6 µM (active).

In the case of `C[C@@H](Oc1ccc(CNC(=O)c2cccnc2Oc2ccc3c(c2)OCO3)c(F)c1)C(=O)O`, the molecule was called inactive in test [1], in test [2], in test [3], in [4], in test [6] and in test [7]. The molecule was classed as inactive in test [8], in test [9], in test [10], in test [11], in test [12] and in [13]. The molecule was called inactive in test [14], in [15], in test [16], in test [17] and in test [18]. Moreover, the AC50 in test [5] was 50 µM (active).

Regarding `CC(C)CCCCCCOC(=O)C1CCCCC1C(=O)OCCCCCCC(C)C` (configuration not stated), the outcome in test [1], in test [2], in test [3], in [4], in test [5] and in test [6] was inactive. Further, the molecule was called inactive in test [7], in [8], in test [9], in test [10], in test [12] and in test [13]. Also, the outcome in [15], in [16], in test [17] and in [18] was inactive. Besides, the AC50 was 9.92 µM (active) in test [11] and 0.00316 µM (active) in test [14].

Take `O=C(NO)C1(NS(=O)(=O)c2ccc(Oc3ccc(F)cc3)cc2)CCOCC1`: the call in [1], in test [2], in [3], in test [6], in [7] and in [8] was inactive. Moreover, the outcome in test [9], in test [10], in test [11], in [19], in [12] and in test [13] was inactive. The molecule was called inactive in test [14] and in test [18]. In addition, the AC50 was 80.7 µM (active) in test [4], 80 µM (active) in test [5], 12.2 µM (active) in test [16] and 77.7 µM (active) in test [17].
